This is part of a sample that, as a whole, favours compounds with a hit. Of some 79,000 tested, about 15% had one in any assay. Unmarked numbers belong to inactive results. Activity calls are given as the source filed them. Rule as the data show it: active = growth inhibition above about 70%; inactive = the rest. Where a SMILES comes first, the peptide text is derived from it. [ ]: non-standard residue; d: D form. The star is where a group is joined. Cbz = O=C(OCc1ccccc1)*; Nva = CCC[CH](N)C(=O)O
Assays:
[1] = NCI Yeast Anticancer Drug Screen. Data for the rad50 strain (AID 155);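 also: 0% = growth of vehicle-only cultures of the same strain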; conditions: S. cerevisiae rad50 strain growth inhibition; at 50.0 µM; active compounds read high
How it was run: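 DNA repair mutant yeast, compound exposure, growth read-out; inhibition is taken relative to vehicle.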

[2] = NCI Yeast Anticancer Drug Screen. Data for the mec2-1 strain (AID 157); conditions: S. cerevisiae mec2-1 strain, at 50.0 µM, active compounds read high
How it was run: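 Mutant yeast (mec2-1) grown with compound; growth inhibition relative to vehicle control reported.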

[3] = NCI Yeast Anticancer Drug Screen. Data for the sgs1 mgt1 strain (AID 161);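 also: 0% = growth of cultures given vehicle only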; conditions: S. cerevisiae sgs1 mgt1 strain, at 50.0 µM, active compounds read high
How it was run: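 Compounds are added to genetically altered yeast, and growth is compared with cultures given vehicle alone to give percent inhibition.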

[4] = NCI Yeast Anticancer Drug Screen. Data for the cln2 rad14 strain (AID 165);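 also: 0% = growth equal to vehicle treated cultures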; conditions: S. cerevisiae cln2 rad14 strain, at 50.0 µM, active compounds read high
How it was run: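 Readout is yeast growth inhibition versus vehicle-treated controls, using a strain with cln2 and rad14 alterations exposed to compound.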

[5] = NCI Yeast Anticancer Drug Screen. Data for the bub3 strain (AID 167); conditions: S. cerevisiae bub3 mutant strain, at 50.0 µM, active compounds read high
How it was run: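 In this screen, a yeast mutant lacking normal mitotic checkpoint function is challenged with compound. Relative growth versus vehicle gives the inhibition value.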

[6] = NCI Yeast Anticancer Drug Screen. Data for the mlh1 rad18 strain (AID 175); conditions: S. cerevisiae mlh1 rad18 strain growth inhibition; at 50.0 µM; active compounds read high
How it was run: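 Genetically defined yeast (DNA repair-deficient) exposed to compounds; growth inhibition determined relative to vehicle.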

Row | Structure (SMILES) | growth inhibition [1] | growth inhibition [2] | growth inhibition [3] | growth inhibition [4] | growth inhibition [5] | growth inhibition [6]
1 | O=C(c1ccc2c(c1)no[n+]2[O-])N(CCO)CCO | 58.8% | 8.45% | 47.1% | 92.5% (active) | 28.4% | 19.9%
2 | CCOc1c(N=Nc2ccccc2Cl)c(C)nn1C(N)=S | -14.2% | 8.7% | 45.5% | -2.25% | 53.4% | 49.4%
3 | O=[N+]([O-])c1ccc(Oc2ccc(Cl)cc2)cc1 | 16.9% | -11.8% | 14.6% | 2.1% | -18.9% | 21.8%
4 | CC1CN(C(c2ccccc2)c2ccccc2)CCN1CCO (stereo unspecified) | -3.75% | 20.6% | 12.3% | -65.2% | 4.85% | 25.4%
5 | CN(C)c1cccc(/C=C(\C#N)c2ccccc2)c1 | 2.85% | 13.8% | 35.5% | 28.8% | 54.1% | 15.2%
6 | CC(C)CCc1ccccc1O | -14.7% | -21.1% | -28.6% | -19.9% | 0.1% | -14.5%
7 | CCCCC(CC)CCC(O)C(O)C(C)C (stereo unspecified) (tested in a mixture with another compound) | -3.85% | 3.2% | -7.8% | -14.3% | -8.95% | -14.8%
8 | CC1(C)N=C(/C=N/O)C(C)(C)N1O | 6.65% | 0.55% | 6.15% | 6.3% | -4.95% | -18.7%
9 | O=[N+]([O-])c1ccccc1S(=O)NCc1c(Cl)cccc1Cl (stereo unspecified) | 14.1% | 13.3% | 24.5% | 22.5% | 5.2% | 24.5%
10 | COc1ccc(CCN2C(=O)c3cccc4c(Br)ccc(c34)C2=O)cc1 | 23.8% | 1.3% | 18.6% | 14.5% | 44.6% | 35.9%
11 | C/C([O-])=C(/c1nc(-c2ccc([N+](=O)[O-])o2)no1)[n+]1cc(C)ccc1C | 19.3% | 14% | 18.9% | 21.3% | 7.55% | 16.1%
12 | CC1SC2=NC3=C(c4ccccc4C3=O)C(c3ccc(F)cc3)N2C1=O (stereo unspecified) | 34.4% | 24.2% | 35.8% | 32% | 47.1% | 22.8%
13 | CCCCN(CCCC)CC(O)c1cc(-c2ccccc2)nc2c(O)cccc12 (stereo unspecified) | -28.6% | 22.4% | -18.2% | -14.4% | 3.6% | -12.2%
14 | CC1=[N+]([O-])c2ccccc2C(=O)C1=O | 35.3% | 12.3% | 35.3% | 33.6% | 41.1% | 27.1%
15 | CC1CC2OC(=O)C(C)C2CC2(C)C(OC3OC(CO)C(O)C(O)C3O)OCCC12 (stereo unspecified) | 11.7% | 2.25% | -17.9% | 4.4% | -6.8% | -49.7%
16 | Cc1cccc(C2=NC(=C3CCCCC3)C(=O)O2)c1 | 4.5% | 6.6% | 5.8% | 12.2% | 4% | 20.9%
17 | Cc1ccc(Nc2c3ccccc3nc3ccccc23)cc1 | 97.9% (active) | 88.5% (active) | 93.8% (active) | 91.1% (active) | 88.2% (active) | 97.1% (active)
18 | O=C(O)CCCCCCCCCCCc1ccccc1 | -30.8% | -16.8% | -19.3% | -13.2% | 5.55% | -38.5%
19 | O=C(CCSCCC(=O)N/N=C/c1ccccc1F)N/N=C\c1ccccc1F | 22.6% | 10.7% | 38.1% | 27.4% | 24.4% | 21.8%
20 | CC(C)C(=O)Oc1cc2c(=O)oc3c(OC(=O)C(C)C)c(OC(=O)C(C)C)cc4c(=O)oc(c1OC(=O)C(C)C)c2c34 | 40.1% | 12.6% | 25.6% | 13.7% | 31.6% | 48.5%
21 | C=C1C(=O)[C@@]23CC1C(O)[C@@H](OC(C)=O)[C@@H]2C1(C)C(OC(C)=O)C[C@@H](OC(C)=O)C(C)(C)[C@@H]1C[C@H]3OC(C)=O (stereo partly specified) | 16.1% | 11.9% | 14% | 22.4% | 2.05% | 0.15%

Row | Structure (SMILES) | growth inhibition [1] | growth inhibition [2] | growth inhibition [3] | growth inhibition [4] | growth inhibition [5] | growth inhibition [6]
22 | CCCC1OC(c2ccccc2)OCC1CC (stereo unspecified) | 6.45% | 20.2% | -12.7% | -36.9% | 15.8% | 9.05%
23 | Oc1ccccc1C=NCCN(CCN=Cc1ccccc1O)c1ccccc1 | 21.1% | 7.1% | 26.1% | 12.8% | 8.9% | 32.5%
24 | O=C(/C=C/c1ccc(OCC(=O)N2CCN(c3ccccc3)CC2)cc1)c1ccc(Cl)cc1 | 13.6% | 13.9% | -5.8% | 0.55% | 2.7% | -4.45%
25 | O=S(=O)(N/N=C/c1ccc(Cl)c(Cl)c1)c1ccccc1 | 18.9% | 13.6% | 9.8% | -28.4% | 13.1% | 32.2%
26 | COc1ccc2[nH]c(=O)cc(C)c2c1 | -5.35% | -4.1% | -1.6% | -37.7% | 18.9% | -85.3%
27 | CC(C)(C)CC(C)(O)C(=O)O (stereo unspecified) | 6.9% | -18.9% | -15.8% | -1.45% | -13.5% | -3.55%
28 | NC(CSS(=O)(=O)CC(N)C(=O)O)C(=O)O (stereo unspecified) | -5.85% | 3.45% | 6.15% | -20.7% | 6.4% | -7.05%
29 | CCN(CC)CC1CCCCN1CC(=O)N1c2ccccc2NC(=O)c2ccccc21 (stereo unspecified) | -6.85% | -3.25% | 5.25% | -6.1% | -1.9% | 5.95%
30 | O=C1OC2(OC2c2ccccc2)c2ccccc21 (stereo unspecified) | 0.25% | -8.95% | -37.2% | -15.2% | -29.8% | -22.1%
31 | CC(S)c1ccccc1 (stereo unspecified) | 6.4% | -0.55% | 13.2% | 11.9% | 25.7% | 14.4%
32 | CCOc1ccc(-n2c(C)c(COC(=O)NC)c(COC(=O)NC)c2C)cc1 | 16.1% | -5.9% | 68.9% | 3.8% | 67.2% | 92.5% (active)
33 | COC(=O)c1ccccc1NC(=O)Nc1cc(Cl)ccc1OC | 85.5% (active) | 91.2% (active) | 90.4% (active) | 80.8% (active) | 88.2% (active) | 88.9% (active)
34 | CCOC(=O)c1c(-c2ccc(OC)cc2)c(C#N)c(=S)n(C2OC(CO)C(O)C(O)C2O)c1-c1ccccc1 (stereo unspecified) | 6.7% | -29% | -20% | -11.6% | -12.4% | 2.95%
35 | CCCC(NC(=O)OCc1ccccc1)C(=O)NC(Cc1ccccc1)C(N)=O (stereo unspecified) (Cbz-[Nva]-Phe-NH2; configuration not given here) | -6% | -0.9% | -3.45% | -34.2% | -5.5% | 0.45%
36 | NC(=O)c1ncc[nH]c1=O | -0.65% | 5.35% | -12.6% | 1.7% | 4.2% | -9.15%
37 | CC(=O)CCC(CC(=O)O)C(C)C (stereo unspecified) | 12% | 0.05% | 14.9% | -9% | 4.8% | 24.1%
38 | CCC1OC(=O)C(CC)OC1=O (stereo unspecified) | -5.75% | -20.2% | -25.6% | -2.05% | -28.9% | -24.4%
39 | NC(=O)C1OC1(c1ccccc1)c1ccccc1 (stereo unspecified) | 20.8% | 5.2% | 3.05% | -2.1% | 4.15% | 3.15%
40 | Cc1ccc(NC(=O)CC/C(CC(=O)C(C)(C)C)=N\Nc2ccc([N+](=O)[O-])cc2[N+](=O)[O-])cc1C | 18.6% | -3.55% | -11.7% | 4% | 7.8% | -18.3%
41 | CC(C)OCC(O)CNCCN (stereo unspecified) | -30.8% | -20.9% | -7.9% | -2.5% | -21% | -0.75%

Reference: PubChem BioAssay (NCI)
